Consider 23 compounds from ChEMBL document CHEMBL1157539, “Thousands of chemical starting points for antimalarial lead identification” (Nature, 2010).

What all share (format): functional
Assay [1] concerns Plasmodium falciparum. The assay can be described thus: GSK_TCMDC: Inhibition of Plasmodium falciparum 3D7 in whole red blood cells, using parasite LDH activity as an index of growth. Test compounds present at 2uM.
For assay [2], the system named is Plasmodium falciparum. The assay can be described thus: GSK_TCMDC: Inhibition of Plasmodium falciparum Dd2 in whole red blood cells, using parasite LDH activity as an index of growth. Test compounds present at 2uM.
Another assay has as its system HepG2. The assay can be described thus: GSK_TCMDC: Percent inhibition of human HepG2 cell line. Test compounds present at 10uM.

The term Inhibition denotes the drop in the measured response relative to a control, in per cent. Higher therefore signals a response far below the control. With `O=C(c1ccc(OCCn2ccnc2)cc1)N1CCC(c2ccc(Br)cc2)C1` (centres undefined), the figures for the Inhibition in the assay on Plasmodium falciparum [1], in the assay with Plasmodium falciparum [2] and in the assay on HepG2 were 100%, 99% and 49%, respectively.

Turning to `C[C@H]1CN(Cc2cccc(-c3cc(CNC(=O)c4cccc(CC5CCN(C)CC5)c4)ccc3F)c2)CCN1C`, the Inhibition in the assay with Plasmodium falciparum [1] was 100%; in the assay with Plasmodium falciparum [2] it was 99%; with HepG2, 42%.

For `CC(=O)Nc1cc(C(=O)Nc2cccc(-c3cccc(-c4nc5cc(C(F)(F)F)ccc5[nH]4)c3)c2)ccc1C`, the values for the Inhibition with Plasmodium falciparum [1], with Plasmodium falciparum [2] and in the assay on HepG2 were 97%, 43% and 56%, respectively.

Consider `CNCCNCc1ccc(-c2ccc(-c3nc4cc(C(F)(F)F)ccc4[nH]3)s2)cc1.O=C(O)C(F)(F)F`, for which the figures for the Inhibition in the assay on Plasmodium falciparum [1], in the assay with Plasmodium falciparum [2] and in the assay with HepG2 were 99%, 100% and 30%, respectively.

Regarding `c1ccc(-n2cncn2)cc1`, the Inhibition with Plasmodium falciparum [1] was 93%; with Plasmodium falciparum [2], 96%; with HepG2 it was 0%.

In the case of `CNC(=O)NC1CCN(Cc2c(-c3cccs3)nc3ccccc3c2C(=O)N[C@@H](C)C2CCCCC2)CC1`, the Inhibition with Plasmodium falciparum [1] came to 99%; in the assay on Plasmodium falciparum [2] it was 97%; in the assay with HepG2 it was 5%.

With `COc1ccc2nc(Nc3nc(-c4ccccn4)cs3)sc2c1`, the Inhibition in the assay with Plasmodium falciparum [1] was 93%; with Plasmodium falciparum [2] it was 94%; in the assay with HepG2 it was 40%.

As for `Cl.Oc1ccc2[nH]c(-c3cccs3)nc2c1CN1CCC(O)(c2ccccc2)CC1`, the figures for the Inhibition in the assay on Plasmodium falciparum [1], in the assay on Plasmodium falciparum [2] and in the assay with HepG2 were 93%, 69% and 10%, respectively.

For the compound `Cc1nc(NCCCn2ccnc2)cc(-c2cncc(-c3ccc(OC(F)(F)F)cc3)c2)n1`, the Inhibition in the assay on Plasmodium falciparum [1] was determined as 99%; in the assay with Plasmodium falciparum [2] it was 11%; in the assay on HepG2, 2%.

Regarding `Cc1cc(C)n(Cc2ccc(C(=O)NCC3CCCCC3)cc2)n1`, the Inhibition with Plasmodium falciparum [1] came to 95%; with Plasmodium falciparum [2], 1%; in the assay on HepG2 it was 0%.

For the compound `Cc1ccc2c(=O)c3cc(C)ccc3[nH]c2c1`, the figures for the Inhibition with Plasmodium falciparum [1], with Plasmodium falciparum [2] and in the assay on HepG2 were 96%, 94% and 10%, respectively.

Take `CC(C)(C)c1ccc(NC(=O)N[C@@H]2CCN(c3ccnc4ccccc34)C2)cc1.Cl`: the Inhibition in the assay on Plasmodium falciparum [1] is listed as 100%; in the assay on Plasmodium falciparum [2], 96%; in the assay with HepG2, 23%.

With `CC(=O)c1cccc(Nc2nc3ccc(OCc4cc(Cl)cc(Cl)c4)c(C#N)c3[nH]2)c1`, the Inhibition in the assay with Plasmodium falciparum [1] was found to be 86%; in the assay with Plasmodium falciparum [2], 45%; in the assay on HepG2 it was 29%.

As to `CC(C)CCNC(=O)C1Cc2c([nH]c3cc(Cl)ccc23)C2(CCN(CCc3ccccc3)CC2)N1` (centres undefined), the Inhibition in the assay with Plasmodium falciparum [1] came out at 100%; with Plasmodium falciparum [2], 55%; in the assay on HepG2 it was 17%.

As for `O=C(Nc1ccc(Cl)c(Cl)c1)Nc1ccc2nccc(N3CCN(Cc4ccccc4)CC3)c2c1`, the Inhibition amounted to 100% in the assay on Plasmodium falciparum [1], 100% in the assay on Plasmodium falciparum [2] and 31% in the assay on HepG2.

With `CC(Nc1ccnc2cc(Cl)ccc12)c1ccc(S(N)(=O)=O)cc1` (centres undefined), the Inhibition in the assay with Plasmodium falciparum [1] is recorded as 96%; with Plasmodium falciparum [2], 21%; in the assay on HepG2 it was 5%.

`N#Cc1ccc(C(=O)Nc2cc(-c3cccc(O)c3)cc3[nH]ncc23)cc1`: the Inhibition in the assay on Plasmodium falciparum [1] worked out at 90%; in the assay on Plasmodium falciparum [2], 79%; in the assay on HepG2, 15%.

Regarding `CN1C(=CC(=O)NC(=O)c2ccccc2)C(C)(C)c2ccccc21`, the Inhibition is 93% in the assay on Plasmodium falciparum [1], 89% with Plasmodium falciparum [2] and 0% in the assay on HepG2.

For `N#Cc1ccc(-c2cnc3ccc(NCc4ccc(S(N)(=O)=O)cc4)nn23)cc1`, the Inhibition in the assay on Plasmodium falciparum [1] was 98%; in the assay with Plasmodium falciparum [2], 100%; in the assay on HepG2 it was 7%.

Regarding `CCOC(=O)c1ccc(NC(=O)Nc2cccc(-c3cccc(-c4nc5ccccc5[nH]4)c3)c2)cc1`, the figures for the Inhibition with Plasmodium falciparum [1], in the assay on Plasmodium falciparum [2] and in the assay on HepG2 were 100%, 99% and 76%, respectively.

For the compound `O=C(O)C(F)(F)F.OC1(Cc2ccccc2)CCN(Cc2cccc(-c3c[nH]c4nc(NC5CCCC5)ncc34)c2)CC1`, the results for the Inhibition in the assay with Plasmodium falciparum [1], with Plasmodium falciparum [2] and in the assay with HepG2 were 96%, 35% and 45%, respectively.

For the compound `O=C(Nc1cccc(CN2CCCN(Cc3cccc(O)c3)CC2)c1)c1ccc(Cl)c(Cl)c1.O=C(O)C(F)(F)F`, the values for the Inhibition in the assay with Plasmodium falciparum [1], in the assay with Plasmodium falciparum [2] and in the assay on HepG2 were 100%, 79% and 25%, respectively.

For `Cn1c(Sc2ncnc3sccc23)nc2ccccc21`, the figures for the Inhibition in the assay with Plasmodium falciparum [1], with Plasmodium falciparum [2] and in the assay with HepG2 were 100%, 100% and 0%, respectively.
